According to PubChem BioAssay (Tox21):
Results filed as inconclusive are left out. The source made the active and inactive calls. Unless noted, calls come from the whole dose curve; as a rule, active = well fitted curve in the direction sought with a large enough effect in the repeat runs; inconclusive = weak or mixed curves; inactive = no such curve, though single readings can be large; an effect the other way counts as inactive or inconclusive.

Key:
[1] = biological target: Aryl hydrocarbon receptor (Homo sapiens) (UniProt P35869); assay: qHTS assay to identify small molecule that activate the aryl hydrocarbon receptor (AhR) signaling pathway (AID 743085); note: nearly all actives have a fitted effect of over 15% in size; note: potency is the fitted concentration of half-maximal effect;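 for activation: HG2L7.5c1 human HepG2 liver cells with stably integrated DRE-driven firefly reporter; series mostly up to about 70 µM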
Aryl hydrocarbon receptor (Homo sapiens), sequence (P35869 whole entry, looked up): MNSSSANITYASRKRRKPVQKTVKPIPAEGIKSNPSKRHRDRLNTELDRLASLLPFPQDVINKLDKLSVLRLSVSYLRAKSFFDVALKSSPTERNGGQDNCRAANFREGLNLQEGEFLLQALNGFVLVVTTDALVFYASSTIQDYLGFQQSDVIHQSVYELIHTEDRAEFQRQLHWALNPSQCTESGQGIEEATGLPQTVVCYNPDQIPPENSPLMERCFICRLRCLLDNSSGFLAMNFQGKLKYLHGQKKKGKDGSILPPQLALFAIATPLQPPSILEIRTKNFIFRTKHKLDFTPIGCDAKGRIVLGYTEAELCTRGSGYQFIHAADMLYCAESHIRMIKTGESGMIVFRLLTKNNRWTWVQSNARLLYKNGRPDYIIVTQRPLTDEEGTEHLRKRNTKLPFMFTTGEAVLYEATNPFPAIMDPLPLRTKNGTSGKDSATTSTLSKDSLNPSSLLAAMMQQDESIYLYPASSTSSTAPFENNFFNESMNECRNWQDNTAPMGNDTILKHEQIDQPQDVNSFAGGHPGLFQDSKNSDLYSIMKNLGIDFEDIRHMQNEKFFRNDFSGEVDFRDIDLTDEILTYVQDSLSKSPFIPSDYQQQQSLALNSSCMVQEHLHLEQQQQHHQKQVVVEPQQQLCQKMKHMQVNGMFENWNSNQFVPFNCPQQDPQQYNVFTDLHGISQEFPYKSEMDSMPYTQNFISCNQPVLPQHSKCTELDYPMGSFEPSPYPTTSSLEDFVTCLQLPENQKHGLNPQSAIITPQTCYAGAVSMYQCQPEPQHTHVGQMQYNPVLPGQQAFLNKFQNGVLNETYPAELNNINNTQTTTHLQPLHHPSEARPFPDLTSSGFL
Procedure, shortened: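 HepG2 cells (HG2L7.5c1) stably carrying a firefly luciferase reporter driven by 20 dioxin responsive elements were exposed to compound for 24 h at 37C after a 5 h settling period; luminescence rise (ONE-Glo) indicated activation.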

[2] = biological target: Peroxisome proliferator-activated receptor gamma (Homo sapiens) (UniProt P37231); assay: qHTS assay to identify small molecule agonists of the peroxisome proliferator-activated receptor gamma (PPARg) signaling pathway (AID 743094; active = well fitted activation curve with a large enough effect in the signal ratio in the repeat runs, not every such curve was filed as active; the % refers to the signal ratio)
Peroxisome proliferator-activated receptor gamma (Homo sapiens), sequence (P37231 whole entry, looked up): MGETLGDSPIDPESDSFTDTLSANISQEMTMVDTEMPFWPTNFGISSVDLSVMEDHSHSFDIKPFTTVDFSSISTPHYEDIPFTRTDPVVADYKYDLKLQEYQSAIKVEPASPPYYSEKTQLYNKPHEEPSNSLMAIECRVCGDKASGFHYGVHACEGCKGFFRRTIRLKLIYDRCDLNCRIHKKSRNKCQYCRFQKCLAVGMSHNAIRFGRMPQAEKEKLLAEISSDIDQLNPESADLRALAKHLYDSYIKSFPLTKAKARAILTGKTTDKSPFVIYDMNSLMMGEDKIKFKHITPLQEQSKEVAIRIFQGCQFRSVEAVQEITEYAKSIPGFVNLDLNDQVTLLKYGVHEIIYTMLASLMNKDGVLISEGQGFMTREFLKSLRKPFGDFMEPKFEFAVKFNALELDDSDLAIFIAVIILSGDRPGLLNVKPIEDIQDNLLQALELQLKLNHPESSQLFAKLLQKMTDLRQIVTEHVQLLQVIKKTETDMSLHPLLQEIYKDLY
Procedure, shortened: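 Cells from the PPARg UAS-bla HEK293H line are plated and incubated 5 h at 37C. Compounds in DMSO are pinned in and left 17 h at 37C. LiveBLAzer B/G substrate is then added for 1 h at room temperature before fluorescence is measured.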

[3] = qHTS assay to identify small molecule antagonists of the peroxisome proliferator-activated receptor gamma (PPARg) signaling pathway - cell viability counter screen (AID 743194); note: nearly all actives have a fitted effect of over 55% in size; note: potency is the fitted concentration of half-maximal effect
Procedure, shortened: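 Viability was measured as CellTiter-Glo luminescence in GeneBLAzer PPARg UAS-bla HEK293H cells. These cells had been exposed 17 h at 37 C to compounds together with rosiglitazone at 50 nM final, with the beta-lactamase readout taken in the same wells.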

[4] = qHTS assay for small molecule agonists of the antioxidant response element (ARE) signaling pathway - cell viability counter screen (AID 743203; calls by dose curve; note: nearly all actives have a fitted effect of over 55% in size; note: potency is the fitted concentration of half-maximal effect)
Procedure, shortened: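 Cytotoxicity was tested in parallel with the ARE reporter screen. ARE-bla HepG2 cells were exposed to compounds for 16 hrs, and viability was taken from CellTiter-Glo luminescence.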

[5] = qHTS assay for small molecule activators of the heat shock response signaling pathway - cell viability counter screen (AID 743209); note: nearly all actives have a fitted effect of over 50% in size; note: potency is the fitted concentration of half-maximal effect
Procedure, shortened: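 Cytotoxicity counter screen run in parallel with the HSE beta-lactamase reporter, using the same wells. HeLa HSE-bla cells received compound for 5 h at 37 C; ATP-based CellTiter-Glo luminescence was measured after 30 min at room temperature.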

[6] = qHTS assay for small molecule activators of the heat shock response signaling pathway (AID 743210; active = well fitted activation curve with a large enough effect in the signal ratio in the repeat runs, with a control signal flat, not every such curve was filed as active; the % refers to the signal ratio; note: series mostly up to about 63 µM)
Procedure, shortened: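 Compound exposure lasted 5 h at 37 C in HeLa cells carrying a heat-shock-element-driven beta-lactamase reporter. Read-out: fluorescence intensity after 2.5 h room-temperature loading with LiveBLAzer B/G FRET substrate.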

[7] = qHTS assay to identify small molecule agonists of the peroxisome proliferator-activated receptor delta (PPARd) signaling pathway - cell viability counter screen (AID 743211); note: nearly all actives have a fitted effect of over 55% in size; note: potency is the fitted concentration of half-maximal effect
Procedure, shortened: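 PPARd-bla HEK293H cells (UAS-beta-lactamase reporter) were treated with compounds for 17 h at 37 C. Viability was then read in the same wells by CellTiter-Glo luminescence after 30 min at room temperature.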

[8] = qHTS assay for small molecule agonists of the antioxidant response element (ARE) signaling pathway (AID 743202; active = well fitted activation curve with a large enough effect in the signal ratio in the repeat runs, not every such curve was filed as active; the % refers to the signal ratio; note: potency is the fitted concentration of half-maximal effect)
Procedure, shortened: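 After 16 hours of compound treatment at 37 C, HepG2 cells with a stably integrated ARE-driven beta-lactamase reporter were loaded 2 hours at room temperature with LiveBLAzer B/G FRET substrate and fluorescence intensity measured.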

[9] = qHTS assay to identify small molecule that activate the aryl hydrocarbon receptor (AhR) signaling pathway - cell viability counter screen (AID 743086);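 note: HepG2 liver cells carrying the AhR DRE luciferase reporter; series mostly up to about 70 µM; nearly all actives have a fitted effect of over 45% in size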
Procedure, shortened: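 Cytotoxicity counter screen: CellTiter-Fluor signal (30 min, 37 C) in 4000 HepG2 cells/well carrying the DRE-luciferase reporter, following 24 h compound exposure at 37 C.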

[10] = biological target: Peroxisome proliferator-activated receptor gamma (Homo sapiens) (UniProt P37231); assay: qHTS assay to identify small molecule antagonists of the peroxisome proliferator-activated receptor gamma (PPARg) signaling pathway (AID 743191; calls by dose curve; note: series mostly up to about 63 µM; nearly all actives have a fitted effect of over 30% in size)
Procedure, shortened: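 Beta-lactamase reporter under UAS control in HEK293H PPARg-bla cells; compound treatment 17 h at 37C. Read-out: fluorescence intensity after 1 h room-temperature incubation with LiveBLAzer B/G FRET substrate.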
% is set by controls: 0 for no effect and ±100 for the full control effect.

CC(C)(C)CCCCCCOC(=O)c1ccccc1C(=O)OCCCCCCC(C)(C)C
inactive: Potency [1] | outcome [2] | Potency [3] | Potency [4] | Potency [5] | Potency [6] | Potency [7]

CO[C@@H]1[C@@H](OC)[C@H](C)[C@@](O)(CC(=O)O)O[C@H]1[C@H](C)[C@H]1O[C@@]2(CC[C@@](C)([C@H]3CC[C@@](C)([C@@H]4O[C@@H]([C@H]5O[C@](C)(O)[C@H](C)C[C@@H]5C)C[C@@H]4OC4C[C@H](OC)[C@@H](OC)[C@H](C)O4)O3)O2)C[C@H](O)[C@H]1C (some centres undefined)
inactive: Potency [1] | outcome [2] | Potency [6]
active: Potency [3] 8.41 µM | Potency [5] 11.9 µM | Potency [7] 2.98 µM

CCCc1nc2c(C)cc(-c3nc4ccccc4n3C)cc2n1Cc1ccc(-c2ccccc2C(=O)O)cc1
active: Potency [8] 26.6 µM
inactive: Potency [1] | Potency [3] | Potency [4] | Potency [5] | Potency [6] | Potency [7]

CCCCCCCCCCCCCOC(=O)CCSCCC(=O)OCCCCCCCCCCCCC
inactive: Potency [1] | outcome [2] | Potency [3] | Potency [8] | Potency [4] | Potency [5] | Potency [6] | Potency [7]

C=CC(=O)NC(C)C
inactive: Potency [1] | outcome [2] | Potency [3] | Potency [8] | Potency [4] | Potency [5] | Potency [6] | Potency [7]

CC(C)(O)CCc1ccccc1
inactive: Potency [9] | outcome [2] | Potency [10] | Potency [3] | Potency [8] | Potency [4] | Potency [5] | Potency [6]

CC(=O)Oc1cccc(O)c1
inactive: Potency [1] | outcome [2] | Potency [3] | Potency [4] | Potency [5] | Potency [6] | Potency [7]

Nc1cccc2c(N)cccc12
inactive: outcome [2] | Potency [5] | Potency [7]
active: Potency [1] 19.3 µM

CC(C)(C)S
inactive: Potency [1] | outcome [2] | Potency [3] | Potency [8] | Potency [4] | Potency [7]

COc1cc(C(C)=O)ccc1OCCCN1CCC(c2noc3cc(F)ccc23)CC1
inactive: Potency [1] | Potency [3] | Potency [4] | Potency [5] | Potency [6] | Potency [7]

CC[C@H]1OC(=O)[C@H](C)[C@@H](O[C@H]2C[C@@](C)(OC)[C@@H](O)[C@H](C)O2)[C@H](C)[C@@H](O[C@@H]2O[C@H](C)C[C@H](N(C)C)[C@H]2O)[C@](C)(O)C[C@@H](C)/C(=N\OCOCCOC)[C@H](C)[C@@H](O)[C@]1(C)O
inactive: Potency [1] | outcome [2] | Potency [8] | Potency [4] | Potency [5] | Potency [7]

Nc1ccc(N=Nc2ccc(N)cc2)cc1
inactive: Potency [1] | outcome [2] | Potency [4] | Potency [5] | Potency [6] | Potency [7]
active: Potency [8] 2.43 µM

CC1CCCO1 (centres undefined)
inactive: Potency [1] | outcome [2] | Potency [3] | Potency [4] | Potency [5] | Potency [6] | Potency [7]

CSSc1ccoc1C
inactive: Potency [1] | outcome [2] | Potency [8] | Potency [4] | Potency [5] | Potency [6] | Potency [7]

CNS(=O)(=O)c1cc(C(=O)N2CCC(CCN3C4CCC3CC(n3c(C)nc5ccccc53)C4)(c3cccc(F)c3)CC2)c(Cl)cc1F (centres undefined)
inactive: Potency [1] | Potency [5]
active: Potency [7] 8.71 µM

CN1CCCN(C(c2ccccc2)c2ccc(Cl)cc2)CC1 (centres undefined)
inactive: Potency [1] | Potency [5] | Potency [6]
active: Potency [7] 21.1 µM

CC1CCC(C(C)CS)CC1S (centres undefined)
inactive: Potency [1] | outcome [2] | Potency [7]
active: Potency [4] 15.4 µM | Potency [5] 38.9 µM

CC(=O)OC(C)C[N+](C)(C)C (centres undefined)
inactive: Potency [1] | Potency [3] | Potency [8] | Potency [4] | Potency [5] | Potency [6] | Potency [7]

C1=CCC2CC=CC2C1 (centres undefined)
inactive: Potency [9] | outcome [2] | Potency [10] | Potency [3] | Potency [4] | Potency [5] | Potency [6] | Potency [7]

Nc1c(Cl)cc(Cl)cc1[N+](=O)[O-]
inactive: Potency [1] | Potency [3] | Potency [4] | Potency [5] | Potency [7]

CCC(=O)OCc1ccc(OC)cc1
inactive: Potency [9] | Potency [3] | Potency [4] | Potency [5] | Potency [7]

CCOC(=O)Oc1ccc(CCNC(=O)[C@H](CCSC)NC(C)=O)cc1OC(=O)OCC
inactive: Potency [3] | Potency [8] | Potency [4] | Potency [5] | Potency [6] | Potency [7]

CC1=CC[C@@H]2C[C@H]1C2(C)C
inactive: Potency [9] | outcome [2] | activation [8] -11.5% [at 18.1 µM] | viability change, negative = cytotoxic [4] -20.1% [at 18.1 µM] | activity change, negative = cytotoxicity [5] -3.23% [at 13.2 µM] | activity change, negative = cytotoxicity [7] -15.6% [at 13.2 µM]

Cc1cc([N+](=O)[O-])ccc1N
inactive: outcome [2] | Potency [3] | Potency [8] | Potency [4] | Potency [5] | Potency [7]

Oc1ccc2c(c1)Cc1ccccc1-2
active: Potency [8] 34.4 µM
inactive: Potency [9] | outcome [2] | Potency [3] | Potency [4] | Potency [5] | Potency [6] | Potency [7]

CCC1CCC(CCC(=O)O)C1 (centres undefined)
inactive: Potency [4] | Potency [5] | Potency [7]

CCCCOCCOC(=O)c1cccnc1
inactive: Potency [10] | Potency [3] | Potency [8] | Potency [4] | Potency [5] | Potency [6] | Potency [7]

Cc1ccc(Nc2c(F)cccc2Cl)c(CC(=O)O)c1
inactive: Potency [9] | Potency [3] | Potency [4] | Potency [5] | Potency [6] | Potency [7]

CCCOC(=O)c1c(Cl)c(Cl)c(Cl)c(Cl)c1C(=O)OCCC
inactive: Potency [9] | outcome [2] | Potency [4] | Potency [5] | Potency [6] | Potency [7]
